# Results from PubChem BioAssay (NCATS).
# Inconclusive results are not listed. Where a call stands in place of a potency, no number is given. Activity calls are given as the source filed them. Unless noted, calls come from the whole dose curve; as a rule, active = well fitted curve in the direction sought with a large enough effect; inconclusive = small, poorly fitted or top-dose-only effect, or effect the other way, or another doubt; inactive = no such curve, though single readings can be large or run the other way.
# Test: Nrf2 qHTS screen for inhibitors: Validation (AID 493153; active = well fitted inhibition curve with a large enough effect in the main read-out, with a control signal flat, not every such curve was filed as active; note: potency is the fitted concentration of half-maximal effect)
# Conditions: A549 ARE-Fluc reporter, 18-24 h; Potency: luciferase luminescence; viability change: measured here: cytotoxicity max response; luciferase luminescence, at 46.1 µM (top of the series)
# How it was run: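 In this counterscreened reporter format, each well gives two signals: CellTiter-Fluor fluorescence for cytotoxicity and ARE-luciferase luminescence for Nrf2 function. A549 ARE_Fluc cells in 5% FBS OPTI-MEM were exposed to compound titrations for 18-24 h.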
SMILES,Potency,viability change [%]
Nc1nc(SCc2ccc([N+](=O)[O-])cc2)c2ncn([C@@H]3O[C@H](CO)[C@@H](O)[C@H]3O)c2n1,inactive,12.2
CC(C)NCC(O)COc1cccc2ccccc12 (stereo not drawn),inactive,6.42
Fc1ccc(C(OCCCc2cnc[nH]2)c2ccc(F)cc2)cc1,inactive,0.0521
O=C(O)CC1CCCc2ccccc2C1O (stereo not drawn),inactive,2.15
CC1OC1P(=O)(O)O (stereo not drawn),inactive,11.8
Fc1cccc(/C=N/N=C/c2cccc(F)c2)c1,inactive,1.98
C#CCN1C(C)=C(C(=O)OC)C(c2cccc([N+](=O)[O-])c2)C(C(=O)OCC)=C1C (stereo not drawn),inactive,-0.517
NC(=O)C1=CN(C2OC(COP(=O)(O)OP(=O)(O)OC[C@H]3O[C@@H](n4cnc5c(N)ncnc54)[C@H](OP(=O)(O)O)[C@@H]3O)C(O)C2O)C=CC1 (stereo partly drawn),inactive,5.72
Cc1nc2sccn2c(=O)c1CCN1CCC(=C(c2ccccc2)c2ccc(F)cc2)CC1,inactive,0.941
NCCSSCCN,inactive,-6.08
CC(N)C(=O)OC(C)(C)Cc1ccc(Cl)cc1 (stereo not drawn),inactive,7.67
CCCCN1CCC(n2c(=O)[nH]c3ccccc32)CC1,inactive,-4.5
NO,inactive,4.95
NCCCCCCCCCCN,inactive,-2.16
COc1ccccc1N1CCN(CCN(C(=O)c2ccc(I)cc2)c2ccccn2)CC1,14.6 µM (active),-4.45
O=C(O)CCCC[C@@H]1CCSS1,inactive,5.5
NC(=O)C(=O)O,inactive,4.28

SMILES,Potency,viability change [%]
O=c1[nH]c2cc([N+](=O)[O-])c([N+](=O)[O-])cc2[nH]c1=O,inactive,0.435
N=C(N)SCCc1ccc(CCSC(=N)N)cc1,inactive,-6.92
NCC1OC(O[C@H]2[C@H](O)[C@@H](OC3C(O)C(N)CC(N)C3OC3OC(CO)C(O)C(O)C3N)O[C@@H]2CO)C(N)C(O)C1O (stereo partly drawn),inactive,1.58
CC(=O)N[C@H](C(=O)O)C(C)(C)SN=O,inactive,-5
O=P(O)(O)C(Cl)(Cl)P(=O)(O)O,inactive,4.97
CN1C2CCC1CC(OC(=O)C(O)c1ccccc1)C2 (stereo not drawn),inactive,-17.3
CNc1ncnc2c1ncn2[C@@H]1O[C@H](CO)[C@@H](O)[C@H]1O,inactive,-0.614
NC[C@@H]1O[C@H](C23CC4CC(CC(C4)C2)C3)Cc2c1ccc(O)c2O,inactive,3.16
OCC1O[C@H]([S-])[C@H](O)[C@@H](O)[C@@H]1O.[Au+] (stereo partly drawn),inactive,-19.1
CCN(CC)c1ncnc2c1ncn2[C@@H]1O[C@H](COP(=O)(O)OP(=O)(O)C(Br)(Br)P(=O)(O)O)[C@@H](O)[C@H]1O,inactive,-6.83
CCCCCCCCCCCCCCCC(=O)NCC(COP(=O)([O-])OCC[N+](C)(C)C)OCC (stereo not drawn),inactive,10.8
CN1CCC[C@H]1c1cccnc1,inactive,-3.72
N#C/C(=C\c1ccc(O)c(O)c1)C(=O)NCc1ccccc1,inactive,-19.8
N#C/C(=C\c1c[nH]c2ccccc12)C(=O)c1ccc(O)c(O)c1,inactive,-8.11
O=C(O)[C@@H]1C[C@H](C(=O)O)N1,inactive,12.1
C=C[C@H]1CN2CC[C@@H]1C[C@@H]2[C@@H](O)c1ccnc2ccc(OC)cc12,inactive,-1.39

# Test: qHTS for Inhibitors of Cell Surface uPA Generation: Validation Assay (AID 493164);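 note: RAW 264.7 macrophage cells exposed to compound for 18 h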
# Conditions: mouse cells, plasminogen activation; series mostly up to 38.3 µM
# How it was run: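 Compounds are titrated over seven points (2.45 nM–38.3 uM final) onto pre-plated RAW 264.7 cells and incubated for 18 h. Retained intracellular ATP, measured with ATP-Lite, indicates blocked lethal factor entry.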
row,SMILES,outcome
1,Nc1nc(SCc2ccc([N+](=O)[O-])cc2)c2ncn([C@@H]3O[C@H](CO)[C@@H](O)[C@H]3O)c2n1,inactive
2,Fc1ccc(C(OCCCc2cnc[nH]2)c2ccc(F)cc2)cc1,inactive
3,CCCCCCCCc1ccc(-c2ccc(C(=O)O)cc2)cc1,inactive
4,O=C(O)CC1CCCc2ccccc2C1O (stereo not drawn),inactive
5,CCCCCC(O)c1cccc(OCc2ccc3ccccc3n2)c1 (stereo not drawn),inactive
6,CC1OC1P(=O)(O)O (stereo not drawn),inactive
7,Fc1cccc(/C=N/N=C/c2cccc(F)c2)c1,inactive
8,C#CCN1C(C)=C(C(=O)OC)C(c2cccc([N+](=O)[O-])c2)C(C(=O)OCC)=C1C (stereo not drawn),inactive
9,NC(=O)C1=CN(C2OC(COP(=O)(O)OP(=O)(O)OC[C@H]3O[C@@H](n4cnc5c(N)ncnc54)[C@H](OP(=O)(O)O)[C@@H]3O)C(O)C2O)C=CC1 (stereo partly drawn),inactive
10,Cc1nc2sccn2c(=O)c1CCN1CCC(=C(c2ccccc2)c2ccc(F)cc2)CC1,inactive
11,NCCSSCCN,inactive
12,CC(N)C(=O)OC(C)(C)Cc1ccc(Cl)cc1 (stereo not drawn),inactive
13,CCOC(=O)N1CCN(/[N+]([O-])=N/Oc2ccc([N+](=O)[O-])cc2[N+](=O)[O-])CC1,inactive
14,CCCCN1CCC(n2c(=O)[nH]c3ccccc32)CC1,inactive
15,NO,inactive
16,NCCCCCCCCCCN,inactive
17,COc1ccccc1N1CCN(CCN(C(=O)c2ccc(I)cc2)c2ccccn2)CC1,inactive
18,O=C(O)CCCC[C@@H]1CCSS1,inactive
19,NC(=O)C(=O)O,inactive

row,SMILES,outcome
1,O=c1[nH]c2cc([N+](=O)[O-])c([N+](=O)[O-])cc2[nH]c1=O,inactive
2,N=C(N)SCCc1ccc(CCSC(=N)N)cc1,inactive
3,NCC1OC(O[C@H]2[C@H](O)[C@@H](OC3C(O)C(N)CC(N)C3OC3OC(CO)C(O)C(O)C3N)O[C@@H]2CO)C(N)C(O)C1O (stereo partly drawn),inactive
4,O=C(CCCCCN1CCN(c2ccccc2-c2ccccc2)CC1)NC1CCCc2ccccc21 (stereo not drawn),inactive
5,CC(=O)N[C@H](C(=O)O)C(C)(C)SN=O,inactive
6,O=P(O)(O)C(Cl)(Cl)P(=O)(O)O,inactive
7,CN1C2CCC1CC(OC(=O)C(O)c1ccccc1)C2 (stereo not drawn),inactive
8,CNc1ncnc2c1ncn2[C@@H]1O[C@H](CO)[C@@H](O)[C@H]1O,inactive
9,CC[C@@H](C)[C@H]1O[C@]2(CC[C@H]1C)C[C@@H]1C[C@@H](CC=C(C)[C@@H](O[C@H]3C[C@H](OC)[C@@H](O[C@H]4C[C@H](OC)[C@@H](O)[C@H](C)O4)[C@H](C)O3)[C@@H](C)C=CC=C3CO[C@@H]4[C@H](O)C(C)=C[C@@H](C(=O)O1)[C@]34O)O2,inactive
10,NC[C@@H]1O[C@H](C23CC4CC(CC(C4)C2)C3)Cc2c1ccc(O)c2O,inactive
11,OCC1O[C@H]([S-])[C@H](O)[C@@H](O)[C@@H]1O.[Au+] (stereo partly drawn),inactive
12,CCN(CC)c1ncnc2c1ncn2[C@@H]1O[C@H](COP(=O)(O)OP(=O)(O)C(Br)(Br)P(=O)(O)O)[C@@H](O)[C@H]1O,inactive
13,CCCCCCCCCCCCCCCC(=O)NCC(COP(=O)([O-])OCC[N+](C)(C)C)OCC (stereo not drawn),inactive
14,CN1CCC[C@H]1c1cccnc1,inactive
15,N#C/C(=C\c1ccc(O)c(O)c1)C(=O)NCc1ccccc1,inactive
16,N#C/C(=C\c1c[nH]c2ccccc12)C(=O)c1ccc(O)c(O)c1,inactive
17,O=C(O)[C@@H]1C[C@H](C(=O)O)N1,inactive
18,C=C[C@H]1CN2CC[C@@H]1C[C@@H]2[C@@H](O)c1ccnc2ccc(OC)cc12,inactive
